Laboratory results: the supplement of paper PMC11732987, “Enantioselective OTUD7B fragment discovery through chemoproteomics screening and high-throughput optimisation” (Communications Chemistry, 2025)

Assays:
Experiment in all cases: log2 ratio of Biotin-Ahx-Ub-VS probe labelling (fragment/DMSO); higher = less target engagement (more negative = stronger competition), active = hit call of the paper (q ≤ 0.05, log2 ratio ≤ -1)
Conditions in all cases: compound concentration: 200 uM; treatment time: 3 h
USP42 = target: T1, USP42 (UniProt Q9H9J4)
T1 sequence (whole entry): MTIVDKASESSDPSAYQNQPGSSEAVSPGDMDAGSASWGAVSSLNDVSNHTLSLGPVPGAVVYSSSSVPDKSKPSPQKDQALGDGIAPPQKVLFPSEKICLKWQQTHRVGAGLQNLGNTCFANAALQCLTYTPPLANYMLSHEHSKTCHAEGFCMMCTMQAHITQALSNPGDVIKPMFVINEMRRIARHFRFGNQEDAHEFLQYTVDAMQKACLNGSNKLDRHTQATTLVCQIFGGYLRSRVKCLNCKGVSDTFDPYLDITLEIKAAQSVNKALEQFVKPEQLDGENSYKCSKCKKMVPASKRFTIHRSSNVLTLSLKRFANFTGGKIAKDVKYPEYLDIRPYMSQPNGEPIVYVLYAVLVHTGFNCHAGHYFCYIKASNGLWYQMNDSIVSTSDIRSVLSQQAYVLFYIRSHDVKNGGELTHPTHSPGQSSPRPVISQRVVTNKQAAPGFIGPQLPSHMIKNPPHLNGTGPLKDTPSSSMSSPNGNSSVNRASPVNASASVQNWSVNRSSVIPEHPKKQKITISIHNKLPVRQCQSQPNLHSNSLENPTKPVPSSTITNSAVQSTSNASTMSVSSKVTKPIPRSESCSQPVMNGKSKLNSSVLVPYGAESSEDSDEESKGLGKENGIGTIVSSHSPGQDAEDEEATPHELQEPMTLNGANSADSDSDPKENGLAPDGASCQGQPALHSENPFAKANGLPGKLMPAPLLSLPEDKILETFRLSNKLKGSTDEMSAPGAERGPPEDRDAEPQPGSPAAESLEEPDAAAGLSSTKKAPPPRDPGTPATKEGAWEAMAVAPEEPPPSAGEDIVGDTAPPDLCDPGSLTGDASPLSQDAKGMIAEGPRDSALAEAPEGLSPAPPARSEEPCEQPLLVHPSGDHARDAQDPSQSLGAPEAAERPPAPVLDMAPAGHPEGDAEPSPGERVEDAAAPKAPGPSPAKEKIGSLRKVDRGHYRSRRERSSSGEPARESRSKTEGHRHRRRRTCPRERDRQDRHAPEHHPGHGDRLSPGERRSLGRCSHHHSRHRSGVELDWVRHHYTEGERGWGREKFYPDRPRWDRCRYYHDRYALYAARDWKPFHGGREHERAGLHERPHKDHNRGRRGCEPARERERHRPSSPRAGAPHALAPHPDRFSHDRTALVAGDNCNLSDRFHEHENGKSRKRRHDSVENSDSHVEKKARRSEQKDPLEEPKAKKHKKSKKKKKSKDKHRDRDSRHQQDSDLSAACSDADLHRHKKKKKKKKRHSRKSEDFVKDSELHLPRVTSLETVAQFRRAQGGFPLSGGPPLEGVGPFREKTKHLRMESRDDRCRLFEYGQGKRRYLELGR
Method in brief: (§1)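 HEK293T lysate (495 µg per sample, in Tris/CHAPS/IGEPAL buffer with protease inhibitors) was exposed in triplicate for 3 h to fragment at 200 µM or to vehicle, then to Biotin-Ahx-Ub-VS at 0.5 µM final for 1 h. Labelled DUBs were enriched on NeutrAvidin, digested with LysC and trypsin, and analysed by diaPASEF LC-MS/MS. Spectronaut label-free quantities were normalised to the global median, and values are average log2 ratios of fragment over vehicle from an unpaired t-test. Only proteins with ≥2 unique peptides were used.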

USP46 = USP46 (UniProt P62068)
Method in brief: as §1

USP47 = target: T2, USP47 (UniProt Q96K76)
T2 sequence (whole entry): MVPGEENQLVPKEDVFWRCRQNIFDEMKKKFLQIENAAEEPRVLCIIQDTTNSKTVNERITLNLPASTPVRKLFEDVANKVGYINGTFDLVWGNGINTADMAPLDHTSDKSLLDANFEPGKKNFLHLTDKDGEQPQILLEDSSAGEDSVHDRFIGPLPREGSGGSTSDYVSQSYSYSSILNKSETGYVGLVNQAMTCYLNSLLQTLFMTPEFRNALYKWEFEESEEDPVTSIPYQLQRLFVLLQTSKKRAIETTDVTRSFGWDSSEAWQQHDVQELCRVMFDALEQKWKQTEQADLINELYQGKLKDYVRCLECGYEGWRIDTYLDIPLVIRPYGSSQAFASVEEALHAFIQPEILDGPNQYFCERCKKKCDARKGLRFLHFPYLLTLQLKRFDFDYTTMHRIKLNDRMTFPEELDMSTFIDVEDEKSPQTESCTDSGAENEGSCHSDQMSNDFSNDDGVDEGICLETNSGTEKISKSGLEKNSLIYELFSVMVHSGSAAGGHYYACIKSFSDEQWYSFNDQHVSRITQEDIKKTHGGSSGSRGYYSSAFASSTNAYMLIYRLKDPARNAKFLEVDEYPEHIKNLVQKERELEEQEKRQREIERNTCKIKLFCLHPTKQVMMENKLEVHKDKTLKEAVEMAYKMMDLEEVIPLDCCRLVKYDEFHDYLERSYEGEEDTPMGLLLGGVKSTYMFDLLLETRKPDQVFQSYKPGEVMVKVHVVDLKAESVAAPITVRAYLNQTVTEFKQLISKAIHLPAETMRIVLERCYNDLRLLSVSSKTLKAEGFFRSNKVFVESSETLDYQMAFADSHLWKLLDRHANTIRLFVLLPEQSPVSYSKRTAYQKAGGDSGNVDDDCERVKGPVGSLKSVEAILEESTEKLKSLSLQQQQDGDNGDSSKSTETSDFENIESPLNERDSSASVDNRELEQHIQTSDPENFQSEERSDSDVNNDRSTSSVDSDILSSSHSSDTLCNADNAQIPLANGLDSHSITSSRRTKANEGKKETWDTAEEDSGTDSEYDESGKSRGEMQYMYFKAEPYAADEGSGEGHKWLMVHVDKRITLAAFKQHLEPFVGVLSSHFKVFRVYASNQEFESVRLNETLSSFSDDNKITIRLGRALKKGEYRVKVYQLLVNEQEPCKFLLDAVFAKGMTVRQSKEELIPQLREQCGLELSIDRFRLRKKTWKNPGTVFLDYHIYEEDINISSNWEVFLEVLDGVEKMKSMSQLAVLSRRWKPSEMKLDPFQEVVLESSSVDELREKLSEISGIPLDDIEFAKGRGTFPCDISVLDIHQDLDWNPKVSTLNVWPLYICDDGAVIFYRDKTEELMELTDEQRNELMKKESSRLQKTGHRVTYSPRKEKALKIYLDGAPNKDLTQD
Method in brief: as §1

USP48 = target: T3, USP48 (UniProt Q86UV5)
T3 sequence (whole entry): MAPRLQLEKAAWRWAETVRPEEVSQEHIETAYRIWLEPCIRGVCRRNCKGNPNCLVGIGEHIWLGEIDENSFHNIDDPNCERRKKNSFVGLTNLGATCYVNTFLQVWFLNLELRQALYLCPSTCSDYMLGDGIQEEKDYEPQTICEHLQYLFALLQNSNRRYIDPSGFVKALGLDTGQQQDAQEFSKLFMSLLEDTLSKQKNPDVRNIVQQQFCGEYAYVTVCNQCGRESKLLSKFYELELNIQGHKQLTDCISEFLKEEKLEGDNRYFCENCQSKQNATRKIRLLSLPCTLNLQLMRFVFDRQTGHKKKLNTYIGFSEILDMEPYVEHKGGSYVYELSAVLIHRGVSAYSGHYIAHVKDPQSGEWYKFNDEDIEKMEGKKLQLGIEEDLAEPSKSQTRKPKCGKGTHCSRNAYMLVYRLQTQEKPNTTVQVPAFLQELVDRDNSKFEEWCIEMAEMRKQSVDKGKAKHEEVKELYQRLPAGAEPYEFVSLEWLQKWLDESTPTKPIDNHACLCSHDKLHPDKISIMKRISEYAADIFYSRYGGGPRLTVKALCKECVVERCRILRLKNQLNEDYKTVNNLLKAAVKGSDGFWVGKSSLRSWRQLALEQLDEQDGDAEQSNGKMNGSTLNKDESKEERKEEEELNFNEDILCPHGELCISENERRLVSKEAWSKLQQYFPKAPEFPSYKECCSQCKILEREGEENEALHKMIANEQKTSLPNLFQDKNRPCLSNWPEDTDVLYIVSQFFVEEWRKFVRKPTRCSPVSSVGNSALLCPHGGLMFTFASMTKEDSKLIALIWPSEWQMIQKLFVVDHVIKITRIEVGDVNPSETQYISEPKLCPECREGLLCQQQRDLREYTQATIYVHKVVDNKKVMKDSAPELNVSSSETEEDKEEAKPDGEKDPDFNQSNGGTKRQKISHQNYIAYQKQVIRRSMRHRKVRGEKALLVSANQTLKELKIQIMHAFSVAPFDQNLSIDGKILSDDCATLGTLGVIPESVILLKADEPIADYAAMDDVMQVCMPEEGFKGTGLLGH
Method in brief: as §1

USP5 = target: T4, USP5 (UniProt P45974)
T4 sequence (whole entry): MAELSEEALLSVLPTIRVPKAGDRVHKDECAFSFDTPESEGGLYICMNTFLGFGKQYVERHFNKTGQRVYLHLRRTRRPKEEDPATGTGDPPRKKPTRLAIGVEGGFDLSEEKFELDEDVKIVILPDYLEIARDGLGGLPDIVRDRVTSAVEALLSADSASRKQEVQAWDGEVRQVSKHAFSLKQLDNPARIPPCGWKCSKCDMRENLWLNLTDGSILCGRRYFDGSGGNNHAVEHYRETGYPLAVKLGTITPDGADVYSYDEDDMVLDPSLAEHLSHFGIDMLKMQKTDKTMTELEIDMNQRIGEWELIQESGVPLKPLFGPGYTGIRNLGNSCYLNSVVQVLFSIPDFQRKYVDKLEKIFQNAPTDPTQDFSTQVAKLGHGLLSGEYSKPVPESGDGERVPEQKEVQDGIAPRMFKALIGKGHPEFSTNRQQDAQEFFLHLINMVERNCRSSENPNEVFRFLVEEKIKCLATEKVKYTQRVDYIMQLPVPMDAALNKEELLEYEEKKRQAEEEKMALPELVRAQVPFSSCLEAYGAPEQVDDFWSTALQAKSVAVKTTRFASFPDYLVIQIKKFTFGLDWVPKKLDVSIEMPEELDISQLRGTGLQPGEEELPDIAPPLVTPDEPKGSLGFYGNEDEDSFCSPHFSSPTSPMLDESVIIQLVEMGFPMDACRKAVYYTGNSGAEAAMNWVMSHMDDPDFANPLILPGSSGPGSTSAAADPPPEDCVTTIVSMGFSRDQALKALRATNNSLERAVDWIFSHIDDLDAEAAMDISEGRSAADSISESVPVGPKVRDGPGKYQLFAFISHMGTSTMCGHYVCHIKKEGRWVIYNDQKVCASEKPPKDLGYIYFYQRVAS
Method in brief: as §1

USP54 = USP54 (UniProt Q70EL1)
Method in brief: as §1

USP7 = USP7 (UniProt Q93009)
Method in brief: as §1

USP8 = target: T5, USP8 (UniProt P40818)
T5 sequence (whole entry): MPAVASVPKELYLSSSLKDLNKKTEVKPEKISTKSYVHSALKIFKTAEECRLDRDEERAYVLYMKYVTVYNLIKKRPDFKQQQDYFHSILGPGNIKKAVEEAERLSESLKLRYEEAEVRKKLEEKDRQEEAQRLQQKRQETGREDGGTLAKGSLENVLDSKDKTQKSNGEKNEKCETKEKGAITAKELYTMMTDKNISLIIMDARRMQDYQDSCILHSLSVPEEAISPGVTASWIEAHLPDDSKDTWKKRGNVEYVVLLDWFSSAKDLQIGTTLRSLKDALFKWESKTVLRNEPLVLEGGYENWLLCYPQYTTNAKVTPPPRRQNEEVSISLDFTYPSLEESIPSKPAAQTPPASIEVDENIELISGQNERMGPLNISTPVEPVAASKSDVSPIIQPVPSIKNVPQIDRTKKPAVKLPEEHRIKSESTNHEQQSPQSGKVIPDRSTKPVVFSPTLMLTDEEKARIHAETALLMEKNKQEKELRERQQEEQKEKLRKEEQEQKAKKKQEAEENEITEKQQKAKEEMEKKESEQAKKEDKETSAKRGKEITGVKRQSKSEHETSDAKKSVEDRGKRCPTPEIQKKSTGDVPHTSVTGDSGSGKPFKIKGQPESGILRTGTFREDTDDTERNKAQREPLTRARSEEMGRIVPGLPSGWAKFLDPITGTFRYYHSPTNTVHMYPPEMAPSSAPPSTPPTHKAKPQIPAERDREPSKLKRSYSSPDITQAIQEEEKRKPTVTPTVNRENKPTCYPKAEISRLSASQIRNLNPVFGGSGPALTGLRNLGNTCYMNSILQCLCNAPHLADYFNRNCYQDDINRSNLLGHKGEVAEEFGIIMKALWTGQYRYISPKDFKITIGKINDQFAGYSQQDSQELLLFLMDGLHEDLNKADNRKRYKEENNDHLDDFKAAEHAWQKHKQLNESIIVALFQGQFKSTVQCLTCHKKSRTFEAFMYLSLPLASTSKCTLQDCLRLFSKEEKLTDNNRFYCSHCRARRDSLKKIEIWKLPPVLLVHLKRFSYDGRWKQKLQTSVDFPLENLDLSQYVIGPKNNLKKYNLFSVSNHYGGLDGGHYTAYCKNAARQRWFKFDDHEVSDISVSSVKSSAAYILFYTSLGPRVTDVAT
Method in brief: as §1

Measured: log2 ratio of Biotin-Ahx-Ub-VS probe labelling

USP54, sequence (Q70EL1 whole entry): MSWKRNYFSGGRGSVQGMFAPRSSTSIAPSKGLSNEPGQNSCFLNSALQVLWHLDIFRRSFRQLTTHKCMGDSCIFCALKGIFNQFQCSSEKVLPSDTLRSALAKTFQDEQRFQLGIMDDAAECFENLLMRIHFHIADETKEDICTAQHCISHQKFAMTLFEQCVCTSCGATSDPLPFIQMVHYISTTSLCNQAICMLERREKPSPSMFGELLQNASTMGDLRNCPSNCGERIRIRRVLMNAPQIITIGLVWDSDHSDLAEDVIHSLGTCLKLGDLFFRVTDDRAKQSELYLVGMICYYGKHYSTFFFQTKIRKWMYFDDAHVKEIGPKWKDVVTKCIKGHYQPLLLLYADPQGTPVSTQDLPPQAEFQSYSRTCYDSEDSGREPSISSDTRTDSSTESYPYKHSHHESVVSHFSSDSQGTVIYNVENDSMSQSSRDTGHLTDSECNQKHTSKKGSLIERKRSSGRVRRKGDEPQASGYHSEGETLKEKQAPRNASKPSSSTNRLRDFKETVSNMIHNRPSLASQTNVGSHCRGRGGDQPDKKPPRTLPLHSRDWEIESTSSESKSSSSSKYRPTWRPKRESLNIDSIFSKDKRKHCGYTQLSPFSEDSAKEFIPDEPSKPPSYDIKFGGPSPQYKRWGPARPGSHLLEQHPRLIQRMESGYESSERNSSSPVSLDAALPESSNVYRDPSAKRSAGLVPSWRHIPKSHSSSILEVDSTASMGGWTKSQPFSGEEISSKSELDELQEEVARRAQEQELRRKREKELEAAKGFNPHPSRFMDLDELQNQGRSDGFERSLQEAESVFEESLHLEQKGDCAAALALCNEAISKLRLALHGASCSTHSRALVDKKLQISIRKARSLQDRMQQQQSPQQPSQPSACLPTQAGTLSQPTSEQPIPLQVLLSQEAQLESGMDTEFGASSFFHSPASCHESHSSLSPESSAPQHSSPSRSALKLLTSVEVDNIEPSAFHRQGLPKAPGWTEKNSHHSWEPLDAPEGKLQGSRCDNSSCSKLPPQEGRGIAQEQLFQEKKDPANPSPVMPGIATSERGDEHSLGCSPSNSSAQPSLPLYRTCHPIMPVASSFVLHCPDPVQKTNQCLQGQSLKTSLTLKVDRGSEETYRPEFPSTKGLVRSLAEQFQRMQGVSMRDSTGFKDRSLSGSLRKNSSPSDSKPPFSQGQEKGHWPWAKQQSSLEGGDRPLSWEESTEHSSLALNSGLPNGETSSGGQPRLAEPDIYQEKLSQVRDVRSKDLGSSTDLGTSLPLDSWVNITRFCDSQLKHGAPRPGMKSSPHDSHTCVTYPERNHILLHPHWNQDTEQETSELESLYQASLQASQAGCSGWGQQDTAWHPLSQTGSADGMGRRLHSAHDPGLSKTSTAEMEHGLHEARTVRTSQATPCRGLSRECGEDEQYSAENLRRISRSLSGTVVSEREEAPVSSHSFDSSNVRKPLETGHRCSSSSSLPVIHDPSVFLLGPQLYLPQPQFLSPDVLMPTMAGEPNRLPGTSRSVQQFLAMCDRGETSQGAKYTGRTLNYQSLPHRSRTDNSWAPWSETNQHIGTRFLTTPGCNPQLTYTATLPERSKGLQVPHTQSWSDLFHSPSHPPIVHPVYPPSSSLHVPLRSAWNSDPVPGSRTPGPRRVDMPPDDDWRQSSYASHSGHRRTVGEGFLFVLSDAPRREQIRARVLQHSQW
USP7, sequence (Q93009 whole entry, looked up): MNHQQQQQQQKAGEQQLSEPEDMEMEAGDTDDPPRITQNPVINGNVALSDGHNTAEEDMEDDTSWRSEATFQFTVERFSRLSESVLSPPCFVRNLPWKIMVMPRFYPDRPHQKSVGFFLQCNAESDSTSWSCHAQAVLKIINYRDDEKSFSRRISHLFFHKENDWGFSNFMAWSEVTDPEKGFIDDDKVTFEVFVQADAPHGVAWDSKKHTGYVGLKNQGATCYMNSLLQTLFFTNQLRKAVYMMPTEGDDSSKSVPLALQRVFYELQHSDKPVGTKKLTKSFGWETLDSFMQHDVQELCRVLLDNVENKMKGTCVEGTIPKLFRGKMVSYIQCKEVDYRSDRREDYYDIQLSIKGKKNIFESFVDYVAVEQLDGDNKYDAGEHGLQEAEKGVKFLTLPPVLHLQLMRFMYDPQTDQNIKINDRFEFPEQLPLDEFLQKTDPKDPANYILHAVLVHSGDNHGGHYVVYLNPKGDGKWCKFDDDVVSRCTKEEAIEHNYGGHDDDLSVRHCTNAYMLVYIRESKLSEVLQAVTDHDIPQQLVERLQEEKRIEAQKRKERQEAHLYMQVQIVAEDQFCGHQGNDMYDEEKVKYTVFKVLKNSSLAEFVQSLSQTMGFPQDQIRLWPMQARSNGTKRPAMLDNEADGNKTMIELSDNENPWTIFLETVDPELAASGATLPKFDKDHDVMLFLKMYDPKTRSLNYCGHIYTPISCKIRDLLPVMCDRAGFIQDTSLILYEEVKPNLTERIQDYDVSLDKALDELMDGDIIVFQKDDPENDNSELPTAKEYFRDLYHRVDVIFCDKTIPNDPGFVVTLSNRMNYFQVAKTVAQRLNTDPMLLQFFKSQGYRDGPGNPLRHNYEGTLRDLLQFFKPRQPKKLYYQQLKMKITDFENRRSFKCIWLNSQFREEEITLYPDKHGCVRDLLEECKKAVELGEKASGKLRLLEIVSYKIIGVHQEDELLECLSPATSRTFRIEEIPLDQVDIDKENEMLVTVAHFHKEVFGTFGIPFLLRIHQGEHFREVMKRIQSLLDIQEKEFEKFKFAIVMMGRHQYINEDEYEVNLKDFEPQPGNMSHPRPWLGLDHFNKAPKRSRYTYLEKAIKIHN
USP46, sequence (P62068 whole entry): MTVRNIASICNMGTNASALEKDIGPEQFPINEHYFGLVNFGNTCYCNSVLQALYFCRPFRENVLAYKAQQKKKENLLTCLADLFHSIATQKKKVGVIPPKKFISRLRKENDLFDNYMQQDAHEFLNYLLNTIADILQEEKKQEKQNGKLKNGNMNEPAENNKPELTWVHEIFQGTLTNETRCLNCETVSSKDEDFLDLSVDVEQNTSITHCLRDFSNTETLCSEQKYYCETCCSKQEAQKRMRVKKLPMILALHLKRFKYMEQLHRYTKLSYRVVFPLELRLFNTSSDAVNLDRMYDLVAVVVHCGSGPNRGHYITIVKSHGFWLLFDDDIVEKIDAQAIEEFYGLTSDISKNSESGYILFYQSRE

O=C(CCl)N1CCC(c2nc3ccccc3o2)CC1
inactive: USP42 -0.0372 | USP46 -0.0557 | USP47 -0.397 | USP48 -0.598 | USP5 0.186 | USP54 0.726 | USP7 -0.746 | USP8 -0.0637
